This note sets out measurements from PubChem BioAssay (Tox21).

“And” between values parts separate entries of the source, which are not always exact repeats. Identical values can stand only once. Records with an inconclusive call do not appear. The source made the active and inactive calls. Calls follow the shape of the dose curve; as a rule, active = well fitted activation curve with a large enough effect in the repeat runs; inconclusive = weak or mixed curves; inactive = no such curve, though single readings can be large or run the other way.
% is scaled to controls: 0 for no effect and ±100 for the full control effect; potency is read from the fitted curve at half-maximal effect.

The target of the test is Nuclear receptor subfamily 1 group I member 2 (Rattus norvegicus) (UniProt Q9R1A7). In words: Rat pregnane X receptor (rPXR) activation by small molecules, qHTS assay (AID 1346983). Also: nearly all actives have a fitted effect of over 20% in size. Particulars: rPXR luciferase reporter cells, One-Glo luminescence, 24 h; max activation: active compounds read high. From the text: National Center for Advancing Translational Sciences [NCATS] NIH Chemical Genomics Center [NCGC] U.S. Environmental Protection Agency [EPA] National Institutes of Environmental Health Sciences [NIEHS] National Toxicology Program [NTP] Assay overview: The Pregnane X receptor (PXR), a ligand activated nuclear receptor plays a critical role in the regulation of genes involved in drug metabolism and transporters. PXR binds xenobiotics and when compounds interact with PXR produces enhanced expression of CYP3A genes. In humans PXR activation and CYP3A4 induction can be problematic due to their interactions with co-medicated drugs and decrease their efficacy or increase their own metabolism. However, there are known species-specific differences with regard to PXR activation that should be taken into account when animal PXR data are extrapolated to humans. A cell based rat PXR (rPXR) assay (developed by Puracyp, Inc., CA) was used to assess the activation of rPXR.
Nuclear receptor subfamily 1 group I member 2 (Rattus norvegicus), sequence (Q9R1A7 whole entry, looked up): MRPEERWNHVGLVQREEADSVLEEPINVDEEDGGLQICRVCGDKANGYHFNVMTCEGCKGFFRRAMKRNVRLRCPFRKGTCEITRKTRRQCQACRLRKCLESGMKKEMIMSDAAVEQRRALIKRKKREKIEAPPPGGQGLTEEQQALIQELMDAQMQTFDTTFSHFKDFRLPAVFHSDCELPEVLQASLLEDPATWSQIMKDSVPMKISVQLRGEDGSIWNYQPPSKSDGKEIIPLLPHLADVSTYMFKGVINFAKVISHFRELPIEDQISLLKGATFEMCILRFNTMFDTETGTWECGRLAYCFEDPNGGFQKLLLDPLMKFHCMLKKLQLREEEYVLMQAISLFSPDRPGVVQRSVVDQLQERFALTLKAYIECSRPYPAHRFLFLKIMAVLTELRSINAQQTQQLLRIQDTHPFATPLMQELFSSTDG
Assay Protocol Summary: rPXR cells were dispensed at 2,000 per well in 5uL of assay medium into white, solid-bottom 1536-well plates using a Multidrop Combi dispenser (Thermo Scientific). The assay plates were incubated at 37 C for 5hr before transferring 23 nL of test compounds dissolved in DMSO and positive control via Pintool station (Wako). The assay plates were incubated at 37 C for 24 hr. Then 5ul One-Glo assay reagent (Promega) was added to each plate by a Flying Reagent Dispenser (FRD, Aurora Discovery) and following 30 min incubation at room temperature, luciferase activity was quantified on a ViewLux plate reader (Perkin Elmer).
For orientation: qHTS replaces the single test concentration by a dilution series.
For the compound `CCCCCCCCCCCCCCCCCC(=O)OCC(O)CO` (centres undefined), the max activation was 0.317% (inactive).
On to `CCCCC/C(C=O)=C\c1ccccc1`, for which the max activation is -0.992% (inactive).
Turning to `Cc1ccc(O)c(-n2nc3ccccc3n2)c1`, the max activation was -1.88% (inactive).
In the case of `COc1ccc(O)cc1`, the max activation was -2.37% (inactive).
As to `COc1cc(O)c(C(=O)c2ccccc2)cc1S(=O)(=O)O`, the max activation is -1.72% (inactive).
Turning to `CCN1CCCC1=O`, the max activation is 3.15% (inactive).
The same measure, in the same setting: the same measure for `N[C@@H](Cc1c[nH]c2ccc(O)cc12)C(=O)O`: -0.341% (inactive); for `COc1ccccc1O`: -3.23% (inactive).
`NCCNc1cccc2ccccc12`: the max activation is -4.28% (inactive).
Regarding `CCCCNC(=O)NS(=O)(=O)c1ccc(N)cc1`, the max activation is -2.23% (inactive).
On to `NC(N)=NC(N)=NCCc1ccccc1`, for which the max activation is -11.7% (inactive) and -9.14% (inactive).
With `COC(=O)c1ccc(O)cc1`, the max activation is -1.51% (inactive).
For the compound `CC1(C)O[C@@H]2[C@@H](CO[C@@]3(COS(N)(=O)=O)OC(C)(C)O[C@@H]23)O1`, the max activation is -4.73% (inactive).
For the compound `CC(C)(C)CC(C)(C)c1ccc(O)c(-n2nc3ccccc3n2)c1`, the max activation is -2.63% (inactive).
As for `O=C(O)Cc1cccc2ccccc12`, the max activation was -6.88% (inactive).
Regarding `OC[C@@H](O)[C@@H](O)[C@H](O)[C@H](O)CO`, the max activation is -0.524% (inactive).
As for `C#C[C@]1(O)CC[C@H]2[C@@H]3CCc4cc(O)ccc4[C@H]3CC[C@@]21C`, the max activation is 10.3% (inactive).
The same measure, in the same setting: for `CCCCCCCCCCCCCC(=O)OC(C)C` the value was -1.74% (inactive); for `C/C=C/c1ccc(O)c(OC)c1`, 6.95% (inactive); for `CC1=NN(c2ccccc2)C(=O)C1`, -4.19% (inactive).
For `CCN(CC)CCOC(=O)c1ccc(N)cc1`, the max activation was -0.318% (inactive).
Turning to `C[C@]12C[C@H](O)[C@H]3[C@@H](CCC4=CC(=O)CC[C@@]43C)[C@@H]1CC[C@@H]2C(=O)CO`, the max activation is -5.48% (inactive).
Turning to `O=C(OCc1ccccc1)c1ccccc1`, the max activation is 0.688% (inactive).
The same measure, in the same setting: the same measure for `Oc1cccc(O)c1`: -3.43% (inactive); for `CCCCCCCC(=O)OCC(O)CO` (centres undefined): -5.07% (inactive); for `Cc1c(N(C)CS(=O)(=O)O)c(=O)n(-c2ccccc2)n1C`: -2.23% (inactive).
For `CO[C@H]1C=CO[C@@]2(C)Oc3c(C)c(O)c4c(O)c(c(/C=N/N5CCN(C)CC5)c(O)c4c3C2=O)NC(=O)/C(C)=C\C=C[C@H](C)[C@H](O)[C@@H](C)[C@@H](O)[C@@H](C)[C@H](OC(C)=O)[C@@H]1C`, the max activation is -4.8% (inactive).
As for `C#C[C@]1(O)CC[C@H]2[C@@H]3CCC4=CC(=O)CC[C@@H]4[C@H]3CC[C@@]21CC`, the max activation was -1.1% (inactive).
On to `COC1=CC(=O)C[C@@H](C)[C@]12Oc1c(Cl)c(OC)cc(OC)c1C2=O`, for which the Potency is 28.2 µM (active).
In the case of `NC(=O)N/N=C/c1ccc([N+](=O)[O-])o1`, the max activation is -4.99% (inactive).
As for `CCCCCCCCOc1ccc(C(=O)c2ccccc2)c(O)c1`, the max activation is -2.91% (inactive).
`NC(=O)c1ccc([N+](=O)[O-])cc1Cl`: the max activation is 2.53% (inactive).
On the same count and under the same terms, the same measure for `O=c1cc[nH]c(=O)[nH]1`: -0.198% (inactive).
The same measure, in the same setting: for `CC(O)COc1ccccc1` (centres undefined) the value was -1.1% (inactive).
